The text below walks through data of PubChem BioAssay (NCI).

Molecules are shown by their SMILES. The panel holds about 83,000 compounds, 20% with a hit somewhere; the sample as a whole holds those more often.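 Single-concentration screen, 48 h exposure, 96-well plates. Endpoint: percent growth. Below 10 = active.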 Values without a mark were called inactive. Activity calls are given as the source filed them.

Common to all, as to assay: NCI-60 one-dose screen, 48 h (100 = growth as untreated, 0 = no growth, -100 = all killed)
Assay [1] concerns SK-MEL-2 melanoma. The note with it: 10 µM unless noted.
Assay [2] has as its system EKVX NSCLC. The following applies: 10 µM unless noted.
The subject of assay [3] is SN12C renal. The note with it: 10 µM unless noted.
Assay [4] has as its system UO-31 renal. The following applies: 10 µM unless noted.
Assay [5] concerns TK-10 renal. The following applies: 10 µM unless noted.
In assay [6] the test system is ACHN renal. The following applies: 10 µM unless noted.
Assay [7] has as its system A498 renal. The note with it: 10 µM.
Assay [8] concerns HL-60(TB) leukemia. The note with it: 10 µM unless noted.
Assay [9] relates to CCRF-CEM leukemia. The following applies: 10 µM unless noted.
For assay [10], the system named is CAKI-1 renal. The note with it: 10 µM unless noted.

Take `CCOC(=O)[C@@H](C)C[C@H](Cc1ccccc1)NC(=O)c1csc([C@@H](C[C@H](C(C)C)N(C)C(=O)CNC(=O)[C@H]2CCCCN2C)OC(C)=O)n1`: the growth in [1] is 28.1%; in assay [2], 34.8%; in assay [3] it was 36%; in assay [4] it was 39.7%; in [5] it was 65.7%; in assay [6], 43.7%. The growth in [7] is -3.32% (active); in assay [8], -32.3% (active); in assay [9] it was 5.17% (active).

Consider `COC(=O)[C@@]1(C)CC[C@]2(C)CC[C@]3(C)C4=CC(=O)c5c(cc(O)c(O)c5C)[C@]4(C)CC[C@@]3(C)[C@@H]2C1`, for which the growth was 71.6% in assay [1]; 71.7% in assay [2]; 61.7% in [3]; 50.6% in assay [4]; 68.9% in assay [5]; 53.3% in assay [6]. For the same compound, the growth is 57.1% in [7], 38.4% in assay [8] and 26.9% in assay [9].

Turning to `Cn1cc(-c2csc(-c3cn(CCN4CCOCC4)c4ccccc34)n2)c2cccnc21`, the growth in assay [1] was 68.8%; in [2], 55.1%; in [3], 77.4%; in assay [4] it was 34.9%; in [5], 87.9%; in [6] it was 63%. Further, the growth is 85.1% in [7], 36.1% in assay [8] and 36.9% in [9].

As for `COC(=O)[C@@H](C)C[C@H](Cc1ccc2ccccc2c1)NC(=O)c1csc([C@@H](C[C@H](C(C)C)N(C)C(=O)[C@@H](NC(=O)[C@H]2CCCCN2C)C(C)C)OC(C)=O)n1`, the growth in [1] was 57.8%; in assay [2], 46.1%; in [3], 33.5%; in [4] it was 23.1%; in assay [5] it was 28%; in assay [6] it was 4.23% (active). In addition, the growth was 21.7% in assay [7] and 24.2% in assay [9].

`CN[C@]1(c2ccccc2Cl)CCCC[C@H]1NCCCN1CCN(C)CC1`: the growth in assay [1] was 103%; in [2], 92%; in [3], 97.4%; in assay [4], 76.3%; in assay [5] it was 96.4%; in assay [6], 108%. Besides, the growth is 93.9% in assay [8] and 99.6% in [9].

Turning to `Brc1ccc2c(c1)c(-c1nc(-c3c[nH]c4ncccc34)cs1)cn2CCN1CCCCC1`, the growth in assay [1] was 82.7%; in assay [2], 66.9%; in assay [3], 80%; in assay [4], 44.8%; in assay [5], 81.5%; in assay [7] it was 95.7%. In addition, the growth in assay [8] was 66%; in assay [9], 50.8%.

Consider `C/C(=C\c1cc(C(F)(F)F)nn1CCNC(=O)OC(C)(C)C)[C@@H]1C[C@@H]2O[C@]2(C)CCC[C@H](C)[C@H](O)[C@@H](C)C(=O)C(C)(C)[C@@H](O)CC(=O)O1`, for which the growth in [1] was 75.1%; in assay [2], 65%; in [3], 87%; in assay [4], 49.5%; in [5] it was 69.2%; in [10], 47.1%. Further, the growth in [7] is 49.3%; in assay [8], 14.1%; in [9] it was 67.2%.

Consider `O=c1[nH]c2ccc([N+](=O)[O-])cc2c(=O)o1`, for which the growth was 111% in assay [1]; 107% in assay [2]; 98.2% in [3]; 90.7% in assay [4]; 104% in assay [5]; 93.3% in [6]. The growth in [9] was 96.1%.

In the case of `Clc1ccc(COC(Cn2ccnc2)c2ccc(Cl)cc2Cl)cc1` (configuration not stated), the growth was 68.9% in assay [1]; 30.7% in assay [2]; 68.4% in assay [3]; 20.7% in assay [4]; 62% in assay [5]; 21.4% in assay [10]. Moreover, the growth was 43.4% in assay [7] and 30.6% in assay [9].

In the case of `Fc1c[c-]c(-c2ccccn2)c(F)c1.[CH3-].[Pt+2].c1ccc([PH+](c2ccccc2)c2ccccn2)cc1`, the growth in assay [1] is -34.1% (active); in [2] it was 4.9% (active); in [3], 3.34% (active); in [4], -71.9% (active); in assay [5] it was -1.18% (active); in assay [10] it was -56.2% (active). For the same compound, the growth in [7] is -21% (active); in [8] it was -6.41% (active); in [9], 9.35% (active).

Take `COc1cc([C@@H]2c3cc4c(cc3[C@H](OC(C)=O)[C@H]3COC(=O)[C@H]23)OCO4)cc(OC)c1OC`: the growth in [1] was 33.2%; in assay [2] it was 38.3%; in assay [3] it was 31.9%; in [4], 43.7%; in [5], 65.9%; in [7], -7.56% (active). In addition, the growth in [8] is -24.8% (active); in assay [9], 14.4%.

With `N#CC1C(C#N)C2CCC1C1C2N1c1ccccc1` (configuration not stated), the growth in assay [1] was 106%; in assay [2] it was 97.5%; in assay [3], 99.5%; in assay [4], 72.3%; in assay [5], 106%; in assay [6], 97.4%. For the same compound, the growth in assay [8] is 91.7%; in [9], 82.9%.

For the compound `CC(=O)O[C@H](C[C@H](C(C)C)N(C)C(=O)[C@@H](NC(=O)[C@H]1CCCCN1C)C(C)C)c1nc(C(=O)N[C@@H](Cc2ccccc2)C[C@H](C)C(=O)O)c(C)s1`, the growth was 61.5% in [1]; 40.9% in [2]; 34.6% in assay [3]; 58.9% in assay [4]; 36.9% in assay [5]; 26.6% in assay [6]. Moreover, the growth was -8.24% (active) in assay [7] and 10.8% in assay [9].

As for `O=C1C(=Cc2cn(Cc3ccccc3)c3ccccc23)C(=O)N(Cc2ccccc2)C(=O)N1Cc1ccccc1`, the growth in [1] was 83.9%; in assay [2], 97.5%; in assay [3], 101%; in assay [4], 73.3%; in [5], 40.7%; in assay [10] it was 94.6%. For the same compound, the growth in assay [7] is -95.7% (active); in [8], 96.4%; in [9], 118%.
